A short description of experiment [1]: optical density shifts of acrAB sulA E. coli – strain DRC41, OD650, 48 h, E. coli filamentation inducer project, primary screen (AID 1152).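 Note: E. coli MC1000 strain DRC41 lacking acrAB efflux pump and sulA.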 To be noted: higher = more signal, called active from +8 up or from −8 down.
Experiment [2] in a line: probe aLefty1 binding on compound microarray – biochemical, small-molecule microarray, 635/667 nm fluorescence, primary screen (AID 1153).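 Note: score merges spot fluorescence with signal-to-noise ratio from the scanned slide images.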 To be noted: higher = more signal.
Experiment [3] in a line: plasmodial surface anion channel blockers, osmotic lysis – cell-based, P. falciparum Indochina, OD700, 1 h, primary screen (AID 1154). The settings on record: P. falciparum Indochina infected RBC osmotic lysis, higher = more signal, called active from +8 up or from −8 down.
Experiment [4] in a line: plasmodial surface anion channel blockers, osmotic lysis – cell-based, P. falciparum Indochina, OD700, 2 h, primary screen (AID 1155).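 Note: lysis reports solute entry through the parasite surface anion channel PSAC.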 The settings on record: P. falciparum Indochina infected erythrocytes, higher = more signal, called active from +8 up or from −8 down.
A short description of experiment [5]: changes in parasitized red cell lysis, either direction – P. falciparum Indochina, OD700, 3 h, PSAC antagonist project, primary screen (AID 1156). The settings on record: P. falciparum-infected erythrocytes, osmotic lysis, higher = more signal, called active from +8 up or from −8 down.
Experiment [6] can be described thus: plasmodial surface anion channel blockers, osmotic lysis – cell-based, P. falciparum Indochina, OD700, 18 h, primary screen (AID 1157). To be noted: P. falciparum Indochina infected erythrocytes, osmotic lysis OD700, 18 h; higher = more signal, called active from +8 up or from −8 down.
Experiment [7] can be described thus: S6 kinase pathway phospho-S6 level changes – cell-based, A549, cytoblot, luminescence, serum-stimulated, primary screen (AID 1158).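 Note: serum-stimulated A549 lung adenocarcinoma cells; signal is phosphorylated S6 detected by cytoblot immunostaining with HRP secondary.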 The settings on record: 5 h, higher = more signal.
Experiment [8] addresses NADPH oxidase 2 (Homo sapiens) (UniProt P04839). Nature of the experiment: compounds shifting NOX2 Amplex Red fluorescence – cell-based, HEK293-NOX2, PMA-stimulated, NOX inhibitor project, primary screen (AID 1159). Note: test concentration not given here. To be noted: 45 min, higher = more signal, called active from +8 up or from −8 down.
Experiment [9] has as its target NADPH oxidase 4 (Homo sapiens) (UniProt Q9NPH5). Nature of the experiment: compounds shifting NOX4 Amplex Red fluorescence – cell-based, HEK293-NOX4, tetracycline-induced, NOX inhibitor project, primary screen (AID 1160). To be noted: HEK293-NOX4, Amplex Red H2O2 fluorescence, 45 min; higher = more signal, called active from +8 up or from −8 down.
In experiment [10] the target is NADPH oxidase 5 (Homo sapiens) (UniProt Q96PH1). Nature of the experiment: compounds shifting NOX5 Amplex Red fluorescence – cell-based, HEK293-NOX5, NOX inhibitor project, primary screen (AID 1161). To be noted: HEK293-NOX5, ionomycin, 45 min, higher = more signal.
Sequence of NADPH oxidase 5 (Homo sapiens) (Q96PH1 whole entry, looked up): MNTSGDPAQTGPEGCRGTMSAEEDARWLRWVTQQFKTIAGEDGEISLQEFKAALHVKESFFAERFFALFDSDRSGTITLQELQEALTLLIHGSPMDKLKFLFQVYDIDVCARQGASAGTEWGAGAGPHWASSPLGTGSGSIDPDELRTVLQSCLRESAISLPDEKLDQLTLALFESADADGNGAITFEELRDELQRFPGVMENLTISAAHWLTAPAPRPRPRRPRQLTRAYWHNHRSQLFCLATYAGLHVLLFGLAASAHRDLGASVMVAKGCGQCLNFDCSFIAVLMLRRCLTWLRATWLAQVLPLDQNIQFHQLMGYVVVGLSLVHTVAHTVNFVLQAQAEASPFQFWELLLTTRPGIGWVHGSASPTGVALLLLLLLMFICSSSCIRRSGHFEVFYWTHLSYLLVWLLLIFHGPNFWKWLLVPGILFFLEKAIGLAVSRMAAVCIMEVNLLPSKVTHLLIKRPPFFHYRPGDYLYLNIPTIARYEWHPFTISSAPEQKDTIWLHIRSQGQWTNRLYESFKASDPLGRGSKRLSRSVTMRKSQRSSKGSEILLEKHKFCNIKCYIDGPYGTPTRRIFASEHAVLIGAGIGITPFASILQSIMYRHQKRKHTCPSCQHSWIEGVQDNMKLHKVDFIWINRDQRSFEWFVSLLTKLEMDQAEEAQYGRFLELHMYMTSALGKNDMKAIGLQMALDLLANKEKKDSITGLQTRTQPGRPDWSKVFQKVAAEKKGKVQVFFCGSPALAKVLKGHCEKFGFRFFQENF
A short description of experiment [11]: compound effects on lung adenocarcinoma cell viability – A549, calcein-AM fluorescence, 48 h, basal, profiling panel (AID 1162). Note: test concentration not given here. The settings on record: higher = more signal.
The nature of experiment [12]: compound effects on differentiated 3T3-L1 adipocyte viability – cell-based, 3T3-L1 adipocytes, calcein-AM fluorescence, 48 h, basal, profiling panel (AID 1163). Note: test concentration not given here. To be noted: 3T3-L1 adipocytes viability, higher = more signal.
The nature of experiment [13]: compound effects on hepatocellular carcinoma cell viability – HepG2, calcein-AM fluorescence, 48 h, basal, profiling panel (AID 1164). Note: test concentration not given here. The settings on record: higher = more signal.
Experiment [14] is described as follows: compound effects on multiple myeloma cell viability – MM1S, calcein-AM fluorescence, 48 h, basal, profiling panel (AID 1165).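 Note: viability of MM1S multiple myeloma cells under basal unstimulated conditions; test concentration not given here.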 The settings on record: higher = more signal.
Experiment [15] can be described thus: calcein-AM signal in unstimulated myeloma cells – cell-based, calcein-AM fluorescence, 48 h, PK04 Diversity Set, profiling panel (AID 1166).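 Note: cells grown under basal conditions without added stimulus; test concentration not given here.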 The settings on record: RPMI8226 myeloma viability, higher = more signal.
Experiment [16] in a line: JC-1 mitochondrial signal, unstimulated HepG2 cells – cell-based, JC-1 fluorescence, 24 h, 100 nL compound, profiling panel (AID 1167). Note: test concentration not given here. The settings on record: HepG2 mitochondrial potential, higher = more signal.
Experiment [17] in a line: JC-1 mitochondrial signal, unstimulated adipocytes – cell-based, JC-1 fluorescence, 3T3-L1 adipocytes, 24 h, 100 nL compound, profiling panel (AID 1168). Note: test concentration not given here. To be noted: JC-1 mitochondrial fluorescence, higher = more signal, called active from +8 up or from −8 down.
The nature of experiment [18]: JC-1 mitochondrial signal, unstimulated myeloma cells – cell-based, JC-1 fluorescence, RPMI8226, 24 h, 100 nL compound, profiling panel (AID 1169). Note: test concentration not given here. The settings on record: JC-1 mitochondrial potential fluorescence, higher = more signal.
Experiment [19] is described as follows: JC-1 mitochondrial signal, unstimulated MM1S myeloma – cell-based, JC-1 fluorescence, 24 h, 100 nL compound, profiling panel (AID 1170). Note: test concentration not given here. To be noted: MM1S mitochondrial potential, higher = more signal.
The nature of experiment [20]: resazurin metabolic signal in A549 cells – cell-based, resazurin fluorescence, 24 h, PK04 Diversity Set, profiling panel (AID 1171). Note: test concentration not given here. The settings on record: A549 viability, higher = more signal, called active from +8 up or from −8 down. (Alamar Blue is a resazurin reagent that responds to reducing activity.)

Active and inactive are the calls of the source.

Sequence of NADPH oxidase 2 (Homo sapiens) (P04839 whole entry, looked up): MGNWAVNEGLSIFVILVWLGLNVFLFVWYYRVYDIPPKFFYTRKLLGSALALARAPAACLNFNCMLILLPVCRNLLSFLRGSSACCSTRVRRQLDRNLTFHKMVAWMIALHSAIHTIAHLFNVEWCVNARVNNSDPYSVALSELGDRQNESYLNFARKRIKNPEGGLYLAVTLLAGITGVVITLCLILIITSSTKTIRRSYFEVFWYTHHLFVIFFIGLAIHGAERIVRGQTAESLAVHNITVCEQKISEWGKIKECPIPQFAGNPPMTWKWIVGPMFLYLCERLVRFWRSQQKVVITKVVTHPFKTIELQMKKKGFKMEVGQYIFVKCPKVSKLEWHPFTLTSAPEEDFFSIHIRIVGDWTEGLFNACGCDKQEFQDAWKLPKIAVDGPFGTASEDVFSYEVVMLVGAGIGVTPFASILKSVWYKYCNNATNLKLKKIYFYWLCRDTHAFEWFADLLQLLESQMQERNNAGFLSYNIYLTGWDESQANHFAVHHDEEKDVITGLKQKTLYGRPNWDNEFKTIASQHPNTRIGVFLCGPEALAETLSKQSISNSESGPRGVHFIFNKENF
Sequence of NADPH oxidase 4 (Homo sapiens) (Q9NPH5 whole entry, looked up): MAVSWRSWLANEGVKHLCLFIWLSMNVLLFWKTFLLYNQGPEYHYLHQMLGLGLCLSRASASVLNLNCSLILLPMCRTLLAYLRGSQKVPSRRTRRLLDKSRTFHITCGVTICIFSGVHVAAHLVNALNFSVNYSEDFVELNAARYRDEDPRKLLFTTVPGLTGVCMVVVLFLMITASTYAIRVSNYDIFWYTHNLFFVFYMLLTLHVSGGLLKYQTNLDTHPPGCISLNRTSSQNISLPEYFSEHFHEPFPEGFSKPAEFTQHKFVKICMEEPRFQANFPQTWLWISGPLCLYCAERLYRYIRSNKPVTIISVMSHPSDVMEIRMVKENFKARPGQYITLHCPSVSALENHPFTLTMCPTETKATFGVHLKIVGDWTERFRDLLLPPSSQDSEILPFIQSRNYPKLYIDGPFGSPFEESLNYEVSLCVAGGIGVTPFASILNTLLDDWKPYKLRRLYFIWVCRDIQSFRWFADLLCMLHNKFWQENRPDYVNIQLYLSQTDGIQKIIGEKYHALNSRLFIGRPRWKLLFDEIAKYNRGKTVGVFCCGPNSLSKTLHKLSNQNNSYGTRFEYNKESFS

With `C[C@@H](c1ccccc1)N1C(=O)[C@H]2[C@H]3[C@H](O)[C@H](O)CC(=O)[C@H]3CC[C@H]2C1=O`, the z-score in [1] is 0.477 (inactive); in experiment [3], -0.74 (inactive); in [4] it was 0.0593 (inactive); in experiment [5], -0.105 (inactive); in [6], 0.0091 (inactive); in experiment [7] it was 0.297. The z-score is -0.522 (inactive) in experiment [8]; 0.05 (inactive) in experiment [9]; 0.811 in [10]; 0.614 in [11]; 0.205 in [12]; 0.92 in [13]. Moreover, the z-score in experiment [14] is 0.358; in experiment [15], -0.094; in experiment [16] it was 0.311; in experiment [17], 1.27 (inactive); in experiment [18], -0.826; in experiment [19] it was 1.05. The z-score in experiment [20] was 0.288 (inactive). In addition, in [2], the composite z-score was -0.196.

As to `CCN1C(=O)[C@H]2[C@H]3[C@H](O)[C@H](O)CC(=NNC(=O)OCc4ccc(OC)cc4)[C@@H]3CC[C@H]2C1=O`, the z-score in experiment [1] is -0.382 (inactive); in experiment [3] it was 1.09 (inactive); in [4], 0.195 (inactive); in experiment [5], -0.703 (inactive); in experiment [6], 0.181 (inactive); in [7] it was 0.117. Further, the z-score in experiment [8] was -0.13 (inactive); in experiment [9], 0.659 (inactive); in [10], -0.0409; in [11], -0.241; in experiment [12] it was -0.0397; in experiment [13], -0.112. In addition, the z-score is 0.0505 in experiment [14]; -0.788 in [15]; -0.586 in experiment [16]; -0.66 (inactive) in [17]; -0.232 in experiment [18]; -0.0402 in experiment [19]. The z-score in experiment [20] was 0.247 (inactive). Moreover, the composite z-score in [2] was found to be 0.238.

For `CCOC(=O)NN=C1C[C@@H](O)[C@@H](O)[C@@H]2[C@@H]3C(=O)N([C@@H](C)c4ccccc4)C(=O)[C@@H]3CC[C@H]12`, the z-score was 0.0575 (inactive) in experiment [1]; 0.65 (inactive) in experiment [3]; 0.452 (inactive) in experiment [4]; -0.011 (inactive) in [5]; 0.378 (inactive) in experiment [6]; -0.34 in experiment [7]. The z-score in [8] is 1.35 (inactive); in [9] it was 0.67 (inactive); in experiment [10], -0.657; in experiment [11], -0.0339; in experiment [12] it was -0.584; in [13], -0.102. Also, the z-score in experiment [14] is 0.136; in [15], -0.177; in experiment [16] it was -0.39; in [17], 0.29 (inactive); in [18] it was 0.104; in [19], -0.476. In addition, the z-score in experiment [20] was -0.193 (inactive). Also, in experiment [2], the composite z-score was determined as 0.119.

Consider `C[C@@H](c1ccccc1)N1C(=O)[C@H]2[C@H]3[C@H](O)[C@H](O)CC(=NOCc4ccccc4)[C@H]3CC[C@H]2C1=O`, for which the z-score in experiment [1] was 0.331 (inactive); in experiment [3] it was 31.6 (active); in experiment [4], 6.36 (inactive); in [5], 0.321 (inactive); in [6] it was 1.21 (inactive); in [7], -0.182. Moreover, the z-score was -1.53 (inactive) in experiment [8]; 0.0357 (inactive) in experiment [9]; -3.27 in experiment [10]; 0.654 in experiment [11]; -0.602 in experiment [12]; -0.159 in experiment [13]. For the same compound, the z-score in experiment [14] was 0.503; in experiment [15], 0.13; in [16] it was 0.879; in experiment [17], 0.925 (inactive); in [18], 0.00496; in experiment [19] it was -1.55. For the same compound, in [20], the z-score was -0.428 (inactive). The same compound yielded a composite z-score in experiment [2] of -0.0518.

The values are drawn from PubChem BioAssay.
